“And” between values parts separate entries of the source, which are not always exact repeats. Equal values may be shown once. Inconclusive results are not listed. Some compounds were tested as several samples or in several runs, with calls that do not always agree. The source made the active and inactive calls. The call rests on the fitted dose curve; in most records, active means well fitted inhibition curve with a large enough effect in the repeat runs; inconclusive means weak or mixed curves, or effect the other way; inactive means no such curve, though single readings can be large or run the other way.
Experiment: qHTS assay to identify small molecule antagonists of the retinoic acid receptor (RAR) signaling pathway (AID 1159552; further: nearly all actives have a fitted effect of over 50% in size)
Details: C3RL4 RARE luciferase reporter, retinol-stimulated, 6 h; series mostly up to 92.4 µM; activity, negative = inhibition: at the top concentration
Outline: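 C3RL4 RARE-luc cells, overnight plating; retinol 1 uM final added right after compound; 6 hr 37 C; luciferase read at 30 min RT.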
On the % scale 0 is the no-effect control and ±100 the full control effect; potency means the concentration at half of the fitted maximal effect.

| SMILES | Potency | activity, negative = inhibition |
| --- | --- | --- |
| CC1(c2ccc(Oc3ccccc3)cc2)OC(=O)N(Nc2ccccc2)C1=O (stereo not given) | 27.5 µM (active) | – |
| CC(C)OC(=O)C(O)(c1ccc(Cl)cc1)c1ccc(Cl)cc1 | 43.3 µM (active) | – |
| O=C(CBr)c1ccc(O)cc1 | 54.5 µM (active) | – |
| CC(C)CC(C)Nc1ccc(Nc2ccccc2)cc1 (stereo not given) | – | 9.28% (inactive) |
| CC(=O)O[C@H]1CC[C@@]2(C)C(=CC[C@@H]3[C@@H]2CC[C@]2(C)C(=O)CC[C@@H]32)C1 | – | -11.3% (inactive) |
| Cc1cc(C(C)(C)c2cc(C)c(O)c(C)c2)cc(C)c1O | 52.7 µM (active) | – |
| CC(C)(C)C(O)/C(=C\c1ccc(Cl)cc1Cl)n1cncn1 (stereo not given) | 58.7 µM (active) | – |
| CCc1nn(C)c(C(=O)NCc2ccc(C(C)(C)C)cc2)c1Cl | 27.3 µM (active) | – |
| CCCCCCCCc1ccc(O)cc1 | – | 6.21% (inactive) |
| Cc1cc(SCc2sc(-c3ccc(C(F)(F)F)c(F)c3)nc2C)ccc1OCC(=O)O | – | 27% (inactive) |
| Clc1ccc(COC(Cn2ccnc2)c2ccc(Cl)cc2Cl)cc1 (stereo not given) | 50.8 µM (active) and 48.4 µM (active) and inactive | – |
| N#Cc1c(-c2ccc(Cl)cc2)[nH]c(C(F)(F)F)c1Br | 0.545 µM (active) | – |
| CC[C@H](C)[C@H]1O[C@]2(C=C[C@@H]1C)C[C@@H]1C[C@@H](C/C=C(\C)[C@@H](O[C@H]3C[C@H](OC)[C@@H](O[C@H]4C[C@H](OC)[C@@H](O)[C@H](C)O4)[C@H](C)O3)[C@@H](C)/C=C/C=C3\CO[C@@H]4[C@H](O)C(C)=C[C@@H](C(=O)O1)[C@]34O)O2 | 32.2 µM (active) | – |
| CCCCCCCCCCCCCCC(Br)C(=O)O (stereo not given) | – | -5.43% (inactive) |
| c1ccc(Nc2ccc3ccccc3c2)cc1 | inactive | – |
| COc1cccc(C(=O)CCN[C@@H](C)[C@H](O)c2ccccc2)c1 | 26.6 µM (active) | – |
| C[CH2][Hg][N]1C(=O)C2C(C1=O)C1(Cl)C(Cl)=C(Cl)C2(Cl)C1(Cl)Cl (stereo not given) | 11.6 µM (active) | – |
| [CH3][Hg][Cl] | – | 72.2% (inactive) |
| COc1cccc2c1C(=O)c1c(O)c3c(c(O)c1C2=O)C[C@@](O)(C(=O)CO)CC3OC1CC(N2CCOC(OC)C2)C(O)C(C)O1 (stereo not given in full) | 0.106 µM (active) | – |
| O=CC(Br)(Br)Br | 27.2 µM (active) | – |

Reference: PubChem BioAssay (Tox21)
